# Assay results: paper PMC7862700, “An all-to-all approach to the identification of sequence-specific readers for epigenetic DNA modifications on cytosine”
# Key:
# Test in all cases: DAPPL (digital affinity profiling via proximity ligation, sequencing); 10 mM Tris-HCl pH 7.5, 50 mM NaCl, 1 mM DTT, 4% glycerol, room temperature, 30 min; GST-TFs on glutathione beads, 16-mer random dsDNA library, 0.1% formaldehyde crosslink after washing; high values mean tight binding
# [1] = target: T1, FEV (Homo sapiens, UniProt Q99581 1-238); conditions: protein: recombinant; tags: N-terminal GST; dsDNA, one strand shown
# T1 sequence: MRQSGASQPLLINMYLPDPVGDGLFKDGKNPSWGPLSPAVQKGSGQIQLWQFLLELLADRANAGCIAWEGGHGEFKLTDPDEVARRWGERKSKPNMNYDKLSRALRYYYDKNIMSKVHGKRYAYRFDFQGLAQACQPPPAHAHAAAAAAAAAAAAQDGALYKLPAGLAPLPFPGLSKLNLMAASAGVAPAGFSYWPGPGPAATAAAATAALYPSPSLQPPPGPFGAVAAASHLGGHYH
# Summary of the method: (§1)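 Binding signal is each hexamer's read frequency for a factor divided by its frequency in the tag-only sample. The factors were GST-fused human transcription factors from yeast, captured on glutathione beads, DNA-barcoded and pooled with that sample. Pools were incubated with 200 nmole of a random double-stranded 16-mer DNA library in Tris/NaCl/DTT/glycerol buffer at room temperature for 30 min, then washed, crosslinked with 0.1% formaldehyde, proximity-ligated with BsaI/T4 ligase (1 h, 37 °C), PCR-amplified and sequenced on an Illumina NextSeq500.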
# [2] = target: ETV5 (Homo sapiens, UniProt P41161 1-510); conditions: protein: recombinant; tags: N-terminal GST; dsDNA, one strand shown
# Chain of ETV5 (P41161 whole entry): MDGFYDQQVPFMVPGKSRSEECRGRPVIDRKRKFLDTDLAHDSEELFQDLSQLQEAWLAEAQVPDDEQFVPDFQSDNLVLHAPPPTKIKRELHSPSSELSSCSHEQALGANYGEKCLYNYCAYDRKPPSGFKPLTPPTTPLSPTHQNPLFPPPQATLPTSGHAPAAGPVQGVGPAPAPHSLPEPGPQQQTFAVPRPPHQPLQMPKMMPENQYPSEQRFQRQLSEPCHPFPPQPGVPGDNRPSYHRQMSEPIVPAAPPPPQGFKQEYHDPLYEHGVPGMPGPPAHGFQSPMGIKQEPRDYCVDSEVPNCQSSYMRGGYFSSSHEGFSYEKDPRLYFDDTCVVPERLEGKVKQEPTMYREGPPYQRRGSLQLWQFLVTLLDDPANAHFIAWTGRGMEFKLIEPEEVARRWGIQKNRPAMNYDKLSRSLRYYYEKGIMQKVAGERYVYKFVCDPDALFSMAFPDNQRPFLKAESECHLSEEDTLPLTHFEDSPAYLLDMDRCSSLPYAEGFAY
# Summary of the method: as §1
# [3] = target: HSF1 (Homo sapiens, UniProt Q00613 1-529); conditions: protein: recombinant; tags: N-terminal GST; chain copies: 3; dsDNA, one strand shown
# Chain of HSF1 (Q00613 whole entry): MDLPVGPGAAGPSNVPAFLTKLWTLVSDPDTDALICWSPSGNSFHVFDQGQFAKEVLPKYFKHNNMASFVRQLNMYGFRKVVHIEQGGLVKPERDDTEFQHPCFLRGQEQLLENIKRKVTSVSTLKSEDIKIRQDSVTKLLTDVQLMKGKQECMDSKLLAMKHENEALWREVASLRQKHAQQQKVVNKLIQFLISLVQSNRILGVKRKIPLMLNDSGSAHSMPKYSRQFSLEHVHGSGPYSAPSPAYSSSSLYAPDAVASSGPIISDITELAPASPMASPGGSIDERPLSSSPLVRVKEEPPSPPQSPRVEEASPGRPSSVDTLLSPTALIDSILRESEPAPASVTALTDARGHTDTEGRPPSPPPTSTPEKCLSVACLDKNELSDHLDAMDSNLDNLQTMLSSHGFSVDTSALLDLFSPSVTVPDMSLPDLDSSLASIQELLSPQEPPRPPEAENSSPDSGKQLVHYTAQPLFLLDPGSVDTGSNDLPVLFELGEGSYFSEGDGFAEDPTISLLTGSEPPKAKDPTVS
# Summary of the method: as §1
# [4] = target: ELF4 (Homo sapiens, UniProt Q99607 1-663); conditions: protein: recombinant; tags: N-terminal GST; dsDNA, one strand shown
# Chain of ELF4 (Q99607 whole entry): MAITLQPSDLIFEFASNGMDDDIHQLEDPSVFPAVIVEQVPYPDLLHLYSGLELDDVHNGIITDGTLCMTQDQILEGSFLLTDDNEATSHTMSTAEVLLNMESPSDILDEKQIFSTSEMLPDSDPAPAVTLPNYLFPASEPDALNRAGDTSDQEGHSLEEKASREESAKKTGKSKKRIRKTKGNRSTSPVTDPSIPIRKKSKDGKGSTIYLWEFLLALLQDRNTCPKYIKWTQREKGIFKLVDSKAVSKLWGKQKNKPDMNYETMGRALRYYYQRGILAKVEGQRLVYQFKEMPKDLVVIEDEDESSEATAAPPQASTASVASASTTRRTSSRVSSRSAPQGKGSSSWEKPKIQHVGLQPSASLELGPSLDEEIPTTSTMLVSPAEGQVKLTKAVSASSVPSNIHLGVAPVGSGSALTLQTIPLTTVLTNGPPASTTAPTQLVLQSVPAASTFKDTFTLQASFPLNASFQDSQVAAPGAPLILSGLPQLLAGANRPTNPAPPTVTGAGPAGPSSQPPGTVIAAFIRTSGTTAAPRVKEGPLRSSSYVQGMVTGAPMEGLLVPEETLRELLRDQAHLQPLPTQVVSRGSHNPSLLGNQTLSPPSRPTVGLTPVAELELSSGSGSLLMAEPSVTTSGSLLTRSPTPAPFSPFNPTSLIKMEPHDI
# Summary of the method: as §1
# [5] = target: T2, ELK4 (Homo sapiens, UniProt P28324-2 1-405); conditions: protein: recombinant; tags: N-terminal GST; dsDNA, one strand shown
# T2 sequence: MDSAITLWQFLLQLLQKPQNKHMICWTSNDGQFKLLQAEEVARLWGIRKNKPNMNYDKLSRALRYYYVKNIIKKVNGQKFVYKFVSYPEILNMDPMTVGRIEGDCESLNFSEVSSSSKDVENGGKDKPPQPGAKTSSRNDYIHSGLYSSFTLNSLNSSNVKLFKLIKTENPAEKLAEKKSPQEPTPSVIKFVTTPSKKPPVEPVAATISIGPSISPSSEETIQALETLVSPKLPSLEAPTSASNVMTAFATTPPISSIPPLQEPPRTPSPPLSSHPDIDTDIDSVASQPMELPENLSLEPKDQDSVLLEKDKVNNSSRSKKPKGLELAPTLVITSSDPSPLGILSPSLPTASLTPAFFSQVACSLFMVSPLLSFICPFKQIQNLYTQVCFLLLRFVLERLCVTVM
# Summary of the method: as §1
# [6] = target: T3, ELF3 (Homo sapiens, UniProt P78545 1-371); conditions: protein: recombinant; tags: N-terminal GST; dsDNA, one strand shown
# T3 sequence: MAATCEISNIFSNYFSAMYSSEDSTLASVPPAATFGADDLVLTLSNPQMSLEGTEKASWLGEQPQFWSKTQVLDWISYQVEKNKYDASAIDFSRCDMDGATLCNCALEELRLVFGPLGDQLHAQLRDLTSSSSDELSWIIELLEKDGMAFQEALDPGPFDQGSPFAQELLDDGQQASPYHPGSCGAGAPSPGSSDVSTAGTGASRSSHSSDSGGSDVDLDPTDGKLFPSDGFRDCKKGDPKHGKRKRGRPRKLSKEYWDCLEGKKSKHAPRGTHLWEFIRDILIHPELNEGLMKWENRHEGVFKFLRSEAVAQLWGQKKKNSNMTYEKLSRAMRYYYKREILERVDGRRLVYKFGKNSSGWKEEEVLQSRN
# Summary of the method: as §1
# [7] = target: ETV1 (Homo sapiens, UniProt P50549 1-477); conditions: protein: recombinant; tags: N-terminal GST; dsDNA, one strand shown
# Chain of ETV1 (P50549 whole entry): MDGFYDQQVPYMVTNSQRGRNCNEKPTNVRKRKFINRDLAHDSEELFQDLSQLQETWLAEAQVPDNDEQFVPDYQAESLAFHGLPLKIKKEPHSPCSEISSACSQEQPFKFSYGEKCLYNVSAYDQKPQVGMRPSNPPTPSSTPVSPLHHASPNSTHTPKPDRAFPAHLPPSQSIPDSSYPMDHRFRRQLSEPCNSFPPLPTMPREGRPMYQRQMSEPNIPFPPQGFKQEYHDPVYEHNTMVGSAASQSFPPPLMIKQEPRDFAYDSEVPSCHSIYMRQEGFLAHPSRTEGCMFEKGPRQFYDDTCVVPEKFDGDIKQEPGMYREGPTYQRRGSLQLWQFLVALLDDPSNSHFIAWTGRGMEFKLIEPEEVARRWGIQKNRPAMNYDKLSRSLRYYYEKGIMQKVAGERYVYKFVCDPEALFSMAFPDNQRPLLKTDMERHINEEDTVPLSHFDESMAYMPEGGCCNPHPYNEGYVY
# Summary of the method: as §1
# [8] = target: T4, ERF (Homo sapiens, UniProt P50548 1-548); conditions: protein: recombinant; tags: N-terminal GST; dsDNA, one strand shown
# T4 sequence: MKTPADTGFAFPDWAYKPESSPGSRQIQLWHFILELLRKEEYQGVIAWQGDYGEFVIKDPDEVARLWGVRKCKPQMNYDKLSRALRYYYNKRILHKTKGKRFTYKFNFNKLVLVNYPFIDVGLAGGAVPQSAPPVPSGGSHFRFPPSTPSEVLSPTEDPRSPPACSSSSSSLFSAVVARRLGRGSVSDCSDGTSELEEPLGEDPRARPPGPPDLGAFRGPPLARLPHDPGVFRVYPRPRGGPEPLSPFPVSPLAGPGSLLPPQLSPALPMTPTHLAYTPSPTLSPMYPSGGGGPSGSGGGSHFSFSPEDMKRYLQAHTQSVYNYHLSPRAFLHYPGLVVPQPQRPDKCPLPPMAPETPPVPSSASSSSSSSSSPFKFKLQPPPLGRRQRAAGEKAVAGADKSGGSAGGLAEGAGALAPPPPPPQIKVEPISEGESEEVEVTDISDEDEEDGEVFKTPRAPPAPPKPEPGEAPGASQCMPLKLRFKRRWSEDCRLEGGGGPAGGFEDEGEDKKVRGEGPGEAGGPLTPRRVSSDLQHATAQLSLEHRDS
# Summary of the method: as §1
# [9] = target: T5, ETV3L (Homo sapiens, UniProt Q6ZN32 1-361); conditions: protein: recombinant; tags: N-terminal GST; dsDNA, one strand shown
# T5 sequence: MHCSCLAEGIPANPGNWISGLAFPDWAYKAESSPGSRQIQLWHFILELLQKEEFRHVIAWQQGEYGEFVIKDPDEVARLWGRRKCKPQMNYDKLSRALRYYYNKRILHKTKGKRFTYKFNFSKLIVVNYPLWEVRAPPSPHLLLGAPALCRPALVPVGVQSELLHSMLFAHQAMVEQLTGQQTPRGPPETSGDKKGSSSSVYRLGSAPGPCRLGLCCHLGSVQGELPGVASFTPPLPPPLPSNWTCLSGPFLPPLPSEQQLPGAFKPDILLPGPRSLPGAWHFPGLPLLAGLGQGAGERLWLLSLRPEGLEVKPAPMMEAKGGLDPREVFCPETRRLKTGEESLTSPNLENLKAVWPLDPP
# Summary of the method: as §1
# [10] = target: T6, ETS2 (Homo sapiens, UniProt P15036 1-469); conditions: protein: recombinant; tags: N-terminal GST; dsDNA, one strand shown
# T6 sequence: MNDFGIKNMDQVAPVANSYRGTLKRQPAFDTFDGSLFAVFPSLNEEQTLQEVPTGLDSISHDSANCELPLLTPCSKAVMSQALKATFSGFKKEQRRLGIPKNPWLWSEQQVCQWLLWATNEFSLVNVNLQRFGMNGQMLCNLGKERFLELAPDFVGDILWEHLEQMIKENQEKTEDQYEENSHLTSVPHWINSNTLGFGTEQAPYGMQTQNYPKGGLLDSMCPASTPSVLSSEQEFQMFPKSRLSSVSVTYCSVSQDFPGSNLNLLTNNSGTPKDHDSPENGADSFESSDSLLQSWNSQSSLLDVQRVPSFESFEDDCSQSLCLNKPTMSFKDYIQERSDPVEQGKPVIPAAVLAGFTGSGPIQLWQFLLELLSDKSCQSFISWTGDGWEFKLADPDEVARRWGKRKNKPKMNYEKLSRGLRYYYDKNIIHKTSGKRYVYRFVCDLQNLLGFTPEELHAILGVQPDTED
# Summary of the method: as §1
# [11] = target: T7, SPDEF (Homo sapiens, UniProt O95238 1-335); conditions: protein: recombinant; tags: N-terminal GST; dsDNA, one strand shown
# T7 sequence: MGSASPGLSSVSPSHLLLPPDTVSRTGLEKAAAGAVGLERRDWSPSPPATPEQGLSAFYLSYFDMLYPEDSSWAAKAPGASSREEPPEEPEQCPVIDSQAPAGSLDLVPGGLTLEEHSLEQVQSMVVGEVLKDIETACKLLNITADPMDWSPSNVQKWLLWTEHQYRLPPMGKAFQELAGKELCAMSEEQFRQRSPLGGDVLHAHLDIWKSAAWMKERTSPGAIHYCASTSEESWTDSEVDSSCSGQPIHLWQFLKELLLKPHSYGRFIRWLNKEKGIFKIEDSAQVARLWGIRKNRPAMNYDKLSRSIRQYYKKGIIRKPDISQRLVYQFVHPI
# Summary of the method: as §1
# [12] = target: T8, ETV7 (Homo sapiens, UniProt Q9Y603 1-341); conditions: protein: recombinant; tags: N-terminal GST; dsDNA, one strand shown
# T8 sequence: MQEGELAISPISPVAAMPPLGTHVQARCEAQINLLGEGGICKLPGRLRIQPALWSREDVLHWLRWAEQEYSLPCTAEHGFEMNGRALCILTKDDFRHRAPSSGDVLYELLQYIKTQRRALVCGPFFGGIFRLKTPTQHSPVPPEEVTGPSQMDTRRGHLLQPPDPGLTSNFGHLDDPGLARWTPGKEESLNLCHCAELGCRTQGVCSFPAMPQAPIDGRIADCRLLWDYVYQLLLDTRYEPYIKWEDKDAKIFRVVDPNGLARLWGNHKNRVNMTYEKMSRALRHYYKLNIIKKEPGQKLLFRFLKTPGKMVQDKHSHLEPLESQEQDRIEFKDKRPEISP
# Summary of the method: as §1
# [13] = target: T9, ELF5 (Homo sapiens, UniProt Q9UKW6-2 1-255); conditions: protein: recombinant; tags: N-terminal GST; dsDNA, one strand shown
# T9 sequence: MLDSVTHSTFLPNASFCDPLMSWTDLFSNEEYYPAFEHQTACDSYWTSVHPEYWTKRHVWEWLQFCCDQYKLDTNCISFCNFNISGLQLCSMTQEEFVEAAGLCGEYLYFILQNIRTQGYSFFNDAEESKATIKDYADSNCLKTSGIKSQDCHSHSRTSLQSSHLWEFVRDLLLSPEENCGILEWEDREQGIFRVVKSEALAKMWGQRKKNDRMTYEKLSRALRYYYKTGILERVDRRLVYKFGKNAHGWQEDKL
# Summary of the method: as §1
# [14] = target: T10, ETV3 (Homo sapiens, UniProt P41162-2 1-143); conditions: protein: recombinant; tags: N-terminal GST; dsDNA, one strand shown
# T10 sequence: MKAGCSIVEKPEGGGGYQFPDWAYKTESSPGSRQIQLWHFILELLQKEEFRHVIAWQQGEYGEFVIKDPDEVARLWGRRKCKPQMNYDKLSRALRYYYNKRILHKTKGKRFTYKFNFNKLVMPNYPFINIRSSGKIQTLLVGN
# Summary of the method: as §1
# [15] = target: ETV6 (Homo sapiens, UniProt P41212 1-452); conditions: protein: recombinant; tags: N-terminal GST; dsDNA, one strand shown
# Chain of ETV6 (P41212 whole entry): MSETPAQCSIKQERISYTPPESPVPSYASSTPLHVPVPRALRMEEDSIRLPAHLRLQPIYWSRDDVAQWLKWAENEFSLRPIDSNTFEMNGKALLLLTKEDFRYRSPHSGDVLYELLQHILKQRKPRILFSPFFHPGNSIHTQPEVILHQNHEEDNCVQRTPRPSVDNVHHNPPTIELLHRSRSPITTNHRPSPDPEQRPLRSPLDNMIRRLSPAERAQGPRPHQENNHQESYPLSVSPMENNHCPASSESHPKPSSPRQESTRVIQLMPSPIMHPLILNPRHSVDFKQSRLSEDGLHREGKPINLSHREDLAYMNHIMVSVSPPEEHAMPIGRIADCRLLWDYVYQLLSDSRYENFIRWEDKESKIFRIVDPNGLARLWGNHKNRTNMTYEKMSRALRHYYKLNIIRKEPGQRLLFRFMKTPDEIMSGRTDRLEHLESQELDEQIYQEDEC
# Summary of the method: as §1
sequence,measurement,setting,value
CAAGCA,binding signal,[1],"1.13 fold enrichment (6-mer frequency, TF over GST control)"
same,binding signal,[2],"1.17 fold enrichment (6-mer frequency, TF over GST control)"
same,binding signal,[3],"1.03 fold enrichment (6-mer frequency, TF over GST control)"
same,binding signal,[4],"1.16 fold enrichment (6-mer frequency, TF over GST control)"
same,binding signal,[5],"1.14 fold enrichment (6-mer frequency, TF over GST control)"
same,binding signal,[6],"1.28 fold enrichment (6-mer frequency, TF over GST control)"
same,binding signal,[7],"1.1 fold enrichment (6-mer frequency, TF over GST control)"
same,binding signal,[8],"1.15 fold enrichment (6-mer frequency, TF over GST control)"
same,binding signal,[9],"1.17 fold enrichment (6-mer frequency, TF over GST control)"
same,binding signal,[10],"1.25 fold enrichment (6-mer frequency, TF over GST control)"
same,binding signal,[11],"1.06 fold enrichment (6-mer frequency, TF over GST control)"
same,binding signal,[12],"1.1 fold enrichment (6-mer frequency, TF over GST control)"
same,binding signal,[13],"1.11 fold enrichment (6-mer frequency, TF over GST control)"
same,binding signal,[14],"1.16 fold enrichment (6-mer frequency, TF over GST control)"
same,binding signal,[15],"1.14 fold enrichment (6-mer frequency, TF over GST control)"
